Experimental data: PubChem BioAssay AID485297 (National Center for Advancing Translational Sciences (NCATS), 2010)
The campaign covered roughly 320,000 compounds. About 9,100 (2.8%) were called active. Another 3% or so got no clear call; they are omitted. Only a selection was taken, and actives are over-represented in it overall. A number with no mark means an inactive call. The call rests on the fitted dose curve; in most records, active means well fitted activation curve with a large enough effect; inconclusive means small, poorly fitted or top-dose-only effect; inactive means no such curve, though single readings can be large or run the other way.

assay: qHTS Assay for Rab9 Promoter Activators; conditions: Huh7 Rab9 promoter-luciferase reporter, luminescence, 24 h; series mostly up to 9.22 µM; activation, negative = inhibition: at the top concentration; further: nearly all actives have a fitted effect of over 60% in size; on activation, negative = inhibition: % of control where 0% means no effect
Procedure, shortened: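 Rab9 promoter-driven luciferase in stably transfected Huh7 cells; 1500 cells/well rested 2 h, exposed to compound in DMSO for 24 h at 37 °C, 5% CO2. Luminescence read 10 min after adding luciferase reagent at ambient temperature.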
Potency means the concentration at half of the fitted maximal effect.

First: O=C(CN1CCCCC1)NC(=O)Nc1ccccc1F
Second: O=C(NNC(=O)c1cc(S(=O)(=O)N2CCCCC2)ccc1Cl)c1ccccc1O
The “activation, negative = inhibition” value of the first is higher: 22.7% for the first, 1.25% for the second.

Going from `CC(=O)C[C@@H](O)CC(=O)[C@H]1OC(=O)CCCCCCc2ccccc21` to `O=C(COc1ccccc1O)NC1CCCC1`, the “activation, negative = inhibition” value falls from -3.17% to -6.06%.

First: Cc1cc(C(=O)OCC(=O)Nc2ccccc2Cl)c(C)o1
Second: CS(=O)(=O)Nc1ccccc1C(=O)OCC(=O)NC1CC1
The “activation, negative = inhibition” value of the first is lower: -6.44% for the first, -1.03% for the second.

Compared with `COc1ccc(C(=O)NCC2CCCCC2)cc1S(=O)(=O)N1CCCC1`, `Cc1cc(C)cc(NC(=O)N2CCCCCCC2)c1` is lower in “activation, negative = inhibition” value: 0.873% for the first, -4.2% for the second.

Going from `COc1ccc(OC)c(NC(=O)c2sc3nc(C)cc(C)c3c2N)c1` to `COc1ccc(C(=O)CSc2nc(C)cc(C)n2)cc1[N+](=O)[O-]`, the “activation, negative = inhibition” value falls from 8.54% to -0.448%.

Compared with `COCCCNc1nc2c(-c3cccc(C)c3)nnn2c2ccc(Cl)cc12`, `Cn1nc(-c2ccccc2)c(-c2nc(-c3ccc(Cl)cc3)no2)c1Cl` is lower in “activation, negative = inhibition” value: 12.4% for the first, 2.72% for the second.

Compared with `COC(=O)c1cc(Oc2ccc(S(=O)(=O)N3CCOCC3)cc2[N+](=O)[O-])cc(C(=O)OC)c1`, `COc1ccc(S(=O)(=O)Nc2ccc3cn[nH]c3c2)cc1[N+](=O)[O-]` is higher in “activation, negative = inhibition” value: -6.91% for the first, 7.24% for the second.

Going from `CCN(CC(=O)NCc1cccs1)C(=O)/C=C/c1ccc(C)cc1` to `Cc1cccn2c(=O)nc(SCC(=O)NCc3ccccc3Cl)nc12`, the “activation, negative = inhibition” value falls from 2.1% to -0.952%.

First: COc1ccccc1NC(=O)COC(=O)COc1ccccc1F
Second: COc1ccccc1OCC(=O)OCc1cc(-c2ccco2)on1
The “activation, negative = inhibition” value of the first is lower: -7.1% for the first, 1.46% for the second.

Going from `CCS(=O)(=O)C1=NSC2=NC(=O)/C(=C\c3cc(C)n(-c4cccc(OC)c4)c3C)C(=N)N21` to `CCC1=NN2C(=N)/C(=C/c3cc(C)n(-c4ccccc4)c3C)C(=O)N=C2S1`, the “activation, negative = inhibition” value falls from 11.3% to -0.946%.

First: COc1ccc([C@H]2CC(=O)C=C(/C=C/c3ccccc3)C2)cc1
Second: COc1ccc(C(=O)NC2CCN(C(=S)NCCc3ccccc3)CC2)cc1
The “activation, negative = inhibition” value of the first is higher: 29.8% for the first, -5.13% for the second.

First: COc1ccc2oc(=O)c(C(=O)N3CCCC3)cc2c1
Second: COc1ccc(N2C(=O)CC(Nc3ccc(F)cc3)C2=O)c([N+](=O)[O-])c1 (stereo unspecified)
The “activation, negative = inhibition” value of the first is lower: -2% for the first, 7.65% for the second.

Compared with `O=C1CCN(C(=S)NCCc2ccccc2)CC1`, `CC(C)CCN1CCC(C)(NC(=O)c2ccccc2)C1=O` (stereo unspecified) is lower in “activation, negative = inhibition” value: -4.64% for the first, -5.81% for the second.

Compared with `Nc1nonc1-c1noc(-c2ccc(Br)o2)n1`, `CCOc1c(Nc2cccc(Cl)c2)c(=O)c1=O` is lower in “activation, negative = inhibition” value: 4.09% for the first, -5.39% for the second.

First: CCOC(=O)c1cc2c(nc1NC(=S)Nc1ccccc1)CC(C)(CC)OC2 (stereo unspecified)
Second: CCOC(=O)c1ccc(NC(=S)Nc2cc(C)cc(C)n2)cc1
The “activation, negative = inhibition” value of the first is lower: 2.37% for the first, 8.83% for the second.

Compared with `Cn1nc(C(=O)OCC(=O)N(Cc2ccccc2)C(C)(C)C)c2ccccc2c1=O`, `CCOC(=O)C1CCN(C(=O)c2cccc(S(=O)(=O)N(CC)c3ccccc3)c2)CC1` is higher in “activation, negative = inhibition” value: -5.8% for the first, -4.21% for the second.

Going from `O=S(=O)(Nc1ccc(-n2cnnn2)cc1)c1ccc(Cl)cc1` to `Cc1nc([N+](=O)[O-])cn1CC(=O)Nc1ccc(Cl)cc1`, the “activation, negative = inhibition” value falls from 2.76% to 2.29%.

Going from `O=C(COc1nc2ccccc2nc1N1CCOCC1)NCC(F)(F)F` to `COc1ccccc1OCC(=O)OCn1c(SC)nnc(C)c1=O`, the “activation, negative = inhibition” value falls from 1.89% to -2.91%.

Going from `O=C(C1Cc2ccccc2CN1C(=O)c1ccco1)N1CCN(c2ccccc2)CC1` (stereo unspecified) to `O=C(Nc1ccccc1Cl)O/N=C(/c1ccccc1)c1ccccn1`, the “activation, negative = inhibition” value rises from -0.202% to 9.2%.

First: CCn1cnc2scc(-c3ccc(C)c(C)c3)c2c1=O
Second: Cc1ccc(Cl)cc1NC(=O)c1ccccn1
The “activation, negative = inhibition” value of the first is lower: -0.893% for the first, 12% for the second.

Going from `O=C(O)C1CCCCC1C(=O)Nc1ccc(Cl)cc1` (stereo unspecified) to `O=C(COC(=O)c1ccccn1)NNC(=O)c1ccc([N+](=O)[O-])cc1`, the “activation, negative = inhibition” value falls from -0.294% to -4.35%.

First: COc1ccc(C(=O)NNC(=O)c2cnccn2)cc1[N+](=O)[O-]
Second: O=C(OCc1ccc([N+](=O)[O-])cc1)c1ccccn1
The “activation, negative = inhibition” value of the first is higher: 0.405% for the first, -1.27% for the second.

With `CC(C)Cn1c(N)c(C(=O)COC(=O)C2CCCN2C(=O)c2cccs2)c(=O)n(C)c1=O` (stereo unspecified) the “activation, negative = inhibition” value was -0.406%.

With `CC(C)Nc1ccc(-n2nc3ccccc3[n+]2[O-])cc1` the Potency was 501 nM (active).
In the case of `Cc1cc(/C=C2/C(=N)N3C(=NC2=O)SN=C3S(C)(=O)=O)c(C)n1-c1ccccc1`, the Potency is reported as 3550 nM (active).
In the case of `Cc1ccc2cc3cc(C(=O)N4CCCCCC4)oc3nc2c1`, the Potency is reported as 631 nM (active).
With `S=C(NCCc1ccccc1)N1CCCCC1` the Potency was 3160 nM (active).
For `Brc1ccc(-c2noc(-c3ccccc3)n2)o1`, the Potency was 1260 nM (active).
With `CCOC(=O)c1cn[nH]c1NC(=S)Nc1ccccc1` the Potency was 1120 nM (active).
In the case of `O=C(Nc1ccc(Cl)cc1)/C(=C1\CCCN1)[N+](=O)[O-]`, the Potency is reported as 2820 nM (active).
In the case of `Cc1ccc(C(=O)O/N=C(\N)c2ccccn2)cc1Cl`, the Potency is reported as 3160 nM (active).
For `N/C(=N\OC(=O)c1ccc([N+](=O)[O-])cc1)c1ccccn1`, the Potency was 316 nM (active).
For `COc1ccccc1OCC(=O)O/N=C(\N)c1ccccn1`, the Potency was 3160 nM (active).
In the case of `COc1ccc(C(=O)O/N=C(\N)c2ccccn2)cc1[N+](=O)[O-]`, the Potency is reported as 4470 nM (active).
